Measurements published in PubChem BioAssay (Tox21).
Where “and” joins values, the source holds several entries; their conditions need not be identical. Equal values may be shown once. Inconclusive results are not listed. Where a call stands in place of a potency, no number is given. Some structures have more than one record in an assay (separate samples or runs), and their calls can disagree. Calls of active or inactive are those of the source. Unless noted, calls come from the whole dose curve; as a rule, active = well fitted curve in the direction sought with a large enough effect in the repeat runs; inconclusive = weak or mixed curves; inactive = no such curve, though single readings can be large; an effect the other way counts as inactive or inconclusive.

Columns and labels:
[1] = biological target: Retinoic acid receptor RXR-alpha (Homo sapiens) (UniProt P19793); experiment: qHTS assay to identify small molecule agonists of the RXR signaling pathway (AID 1159527; calls by dose curve; note: nearly all actives have a fitted effect of over 35% in size; note: potency is the fitted concentration of half-maximal effect)
Outline: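 Reporter activation is measured as beta-lactamase activity via FRET substrate cleavage (emission 460/530 nm) in HEK 293T cells expressing an RXR-alpha-driven bla construct, following 16 hr compound exposure at 37 C.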

[2] = qHTS assay to identify small molecule agonists of the RXR signaling pathway - cell viability counter screen (AID 1159529); note: series mostly up to about 77 µM; nearly all actives have a fitted effect of over 50% in size
Outline: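 Tox21 10K compounds were tested for cytotoxicity against GeneBLAzer RXR-alpha HEK 293T cells grown in 2% charcoal-stripped FBS. Exposure lasted 16 hr at 37 C, 5% CO2; viability read by CellTiter-Glo luminescence.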

[3] = qHTS assay to identify small molecule antagonists of the retinoid acid receptor (RAR) signaling pathway - cell viability counter screen (AID 1159551); note: nearly all actives have a fitted effect of over 35% in size
Outline: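 In this counter screen, the RARE-luciferase line C3RL4 was exposed for 6 h at 37 C and 5% CO2 to compounds with retinol at 1 uM final. Cellular ATP, read by luminescence, served as the viability measure.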

[4] = qHTS assay to identify small molecule antagonists of the retinoic acid receptor (RAR) signaling pathway (AID 1159552; note: nearly all actives have a fitted effect of over 50% in size)
Outline: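 Overnight-plated C3RL4 reporter cells get compound, then retinol to 1 uM final; plates sit 6 hr at 37 C, 5% CO2. A luciferase reagent is added and light output recorded after 30 min at room temperature.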

[5] = qHTS assay to identify small molecule agonists of the retinoic acid receptor (RAR) signaling pathway (AID 1159553); note: potency is the fitted concentration of half-maximal effect
Outline: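 In this cell-based screen, 1,000 C3RL4 cells per well were cultured overnight, dosed with test chemicals in DMSO for 6 hr, and assessed for RARE luciferase luminescence.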

[6] = qHTS assay to identify small molecule antagonists of the estrogen related receptor (ERR) signaling pathway - cell viability counter screen (AID 1224818); note: series mostly up to about 46 µM
Outline: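 Viability of ERR cells, CellTiter-Fluor fluorescence; 17.5 h compound exposure at 37 C, DMSO vehicle; 30 min reagent incubation at 37 C/5% CO2.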

[7] = qHTS assay to identify small molecule antagonists of the estrogen related receptor (ERR) signaling pathway from Tox21 library - cell viability counter screen (AID 1224834); note: nearly all actives have a fitted effect of over 30% in size
Outline: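 Counter screen run in ERR cells (2,000 cells/well): cells pre-incubated 6 h, then treated with compounds for 17.5 h at 37 C. Fluorescence was read 30 min after CellTiter-Fluor addition.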

[8] = biological target: Luciferin 4-monooxygenase (Photinus pyralis) (UniProt P08659); experiment: qHTS assay to identify small molecule inhibitors of firefly luciferase (AID 1224835); note: nearly all actives have a fitted effect of over 25% in size; note: potency is the fitted concentration of half-maximal effect
Outline: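 Inhibition of purified Photinus luciferase is measured by luminescence. Substrate levels (D-luciferin, ATP) sit at their KM values. Each compound is tested in a concentration series.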

[9] = qHTS assay to identify small molecule agonists of the constitutive androstane receptor (CAR) signaling pathway - cell viability counter screen (AID 1224836); note: series mostly up to about 92 µM; nearly all actives have a fitted effect of over 45% in size
Outline: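 Fluorescence from CellTiter-Fluor indicates live cells after 23 h exposure. The human hepatoma line expresses hCAR and a CYP2B6-2.2kb reporter. Incubation medium contains 0.75 uM PK11195 (final).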

[10] = qHTS assay to identify small molecule antagonists of the constitutive androstane receptor (CAR) signaling pathway - cell viability counter screen (AID 1224837); note: series mostly up to about 92 µM; nearly all actives have a fitted effect of over 45% in size
Outline: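 CITCO at 50 nM final was added alongside compounds (15 concentrations) to double-stable hCAR/CYP2B6-2.2kb HepG2 cells. Following 23 hr at 37 C, cell viability was quantified by CellTiter-Fluor fluorescence intensity.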

[11] = qHTS assay to identify small molecule antagonists of the estrogen related receptor signaling pathway with the pleiotropic PPARgamma coactivator (PGC) from Tox21 10K library - cell viability counter screen (AID 1224840; active = well fitted cell-killing curve with a large enough effect in the repeat runs, not every such curve was filed as active; note: nearly all actives have a fitted effect of over 40% in size)
Outline: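 Readout: fluorescence intensity from CellTiter-Fluor after 30 min at 37 C/5% CO2. Preceded by 17.5 h treatment of PGC/ERR cells with DMSO-dissolved compounds, added 6 h post-seeding.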

[12] = biological target: Nuclear receptor subfamily 1 group I member 3 (Homo sapiens) (UniProt Q14994); experiment: qHTS assay to identify small molecule antagonists of the constitutive androstane receptor (CAR) signaling pathway (AID 1224838); note: nearly all actives have a fitted effect of over 40% in size
Outline: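 Inhibition of CITCO-driven (50 nM final) CYP2B6 reporter expression is measured in HepG2 cells stably carrying hCAR. Fifteen compound concentrations are applied for 24 h at 37 C, followed by luciferase luminescence.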

[13] = biological target: Nuclear receptor subfamily 1 group I member 3 (Homo sapiens) (UniProt Q14994); experiment: qHTS assay to identify small molecule agonists of the constitutive androstane receptor (CAR) signaling pathway (AID 1224839); note: nearly all actives have a fitted effect of over 15% in size; note: potency is the fitted concentration of half-maximal effect
Outline: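 Stable hCAR/CYP2B6-2.2kb HepG2 line in DMEM with 10% FBS; compounds (15 concentrations) and 0.75 uM PK11195 final, 24 h at 37 C/5% CO2, then ONE-Glo luminescence after 30 min.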

[14] = qHTS assay to identify small molecule antagonists of the estrogen related receptor signaling pathway with the pleiotropic PPARgamma coactivator (PGC) from Tox21 10K library (AID 1224841; call rule not given here; note: actives are mostly falling curves and most rising ones were filed inactive; nearly all actives have a fitted effect of over 50% in size; note: potency is the fitted concentration of half-maximal effect)
Outline: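 One-Glo luminescence, measured after half an hour at room temperature, quantified reporter output of PGC/ERR cells. These had been plated at 2,000 per well, incubated 6 h, dosed with compounds in DMSO, then kept 18 h at 37 C.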

[15] = qHTS assay to identify small molecule agonists of the estrogen related receptor signaling pathway with the pleiotropic PPARgamma coactivator (PGC) from Tox21 10K library (AID 1224842); note: nearly all actives have a fitted effect of over 15% in size
Outline: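 Luminescence from One-Glo (30 min, room temperature) measured after PGC/ERR cells had 18 h at 37 C with pinned compound (23 nL in DMSO). Cells had been seeded at 2,000 per well and pre-incubated 6 h.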

[16] = biological target: Thyrotropin receptor (Homo sapiens) (UniProt P16473); experiment: qHTS assay to identify small molecule agonists of the thyroid stimulating hormone receptor (TSHR) signaling pathway (AID 1224843; calls by dose curve; note: nearly all actives have a fitted effect of over 45% in size)
Outline: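 Agonist activity read as cAMP rise via d2/cryptate HTRF competition, 1 h room-temperature detection, in HEK293 cells expressing TSHR. Fifteen-point titrations, each run in triplicate, with a 30 min room-temperature incubation beforehand.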

[17] = qHTS assay to identify small molecule antagonists of the estrogen related receptor (ERR) signaling pathway (AID 1224819; note: nearly all actives have a fitted effect of over 50% in size; note: potency is the fitted concentration of half-maximal effect)
Outline: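 Seed ERR cells 2,000/well; rest 6 h at 37 C/5% CO2; pin compounds in DMSO; incubate 18 h at 37 C; add One-Glo; wait 30 min at room temperature; measure luminescence.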

[18] = qHTS assay to identify small molecule agonists of the estrogen related receptor (ERR) signaling pathway (AID 1224820)
Outline: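 After 6 h plating (2,000 cells/well) and 18 h compound treatment at 37 C, ERR cells were lysed with One-Glo and luminescence read after 30 min at room temperature.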

[19] = test system: estrogen-related receptor alpha (ERRalpha) with PGC-1alpha coactivator, human; experiment: qHTS assay to identify small molecule antagonists of the estrogen related receptor signaling pathway with the pleiotropic PPARgamma coactivator (PGC) (AID 1224821; calls by dose curve)
Outline: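 Luminescence from One-Glo luciferase reagent (30 min, room temperature) measured after 18 h compound treatment at 37 °C. Cells carry the PGC/ERR reporter and were seeded 6 h prior to dosing.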

[20] = qHTS assay to identify small molecule agonists of the estrogen related receptor signaling pathway with the pleiotropic PPARgamma coactivator (PGC) (AID 1224823)
Outline: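 Luminescence from One-Glo reagent (30 min, room temperature) was read after 18 h compound treatment at 37 C of PGC/ERR cells plated 6 h beforehand; compounds delivered in DMSO by pin tool.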

Chain of Nuclear receptor subfamily 1 group I member 3 (Homo sapiens) (Q14994 whole entry, looked up): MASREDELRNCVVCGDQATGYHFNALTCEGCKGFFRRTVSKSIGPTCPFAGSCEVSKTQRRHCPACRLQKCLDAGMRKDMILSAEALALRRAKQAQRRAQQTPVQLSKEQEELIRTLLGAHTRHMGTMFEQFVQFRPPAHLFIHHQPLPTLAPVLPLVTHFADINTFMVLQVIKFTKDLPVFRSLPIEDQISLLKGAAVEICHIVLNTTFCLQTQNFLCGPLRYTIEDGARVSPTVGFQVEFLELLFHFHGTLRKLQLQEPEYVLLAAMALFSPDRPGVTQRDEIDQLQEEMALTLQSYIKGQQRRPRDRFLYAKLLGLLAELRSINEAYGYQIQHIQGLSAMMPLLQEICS
Chain of Retinoic acid receptor RXR-alpha (Homo sapiens) (P19793 whole entry, looked up): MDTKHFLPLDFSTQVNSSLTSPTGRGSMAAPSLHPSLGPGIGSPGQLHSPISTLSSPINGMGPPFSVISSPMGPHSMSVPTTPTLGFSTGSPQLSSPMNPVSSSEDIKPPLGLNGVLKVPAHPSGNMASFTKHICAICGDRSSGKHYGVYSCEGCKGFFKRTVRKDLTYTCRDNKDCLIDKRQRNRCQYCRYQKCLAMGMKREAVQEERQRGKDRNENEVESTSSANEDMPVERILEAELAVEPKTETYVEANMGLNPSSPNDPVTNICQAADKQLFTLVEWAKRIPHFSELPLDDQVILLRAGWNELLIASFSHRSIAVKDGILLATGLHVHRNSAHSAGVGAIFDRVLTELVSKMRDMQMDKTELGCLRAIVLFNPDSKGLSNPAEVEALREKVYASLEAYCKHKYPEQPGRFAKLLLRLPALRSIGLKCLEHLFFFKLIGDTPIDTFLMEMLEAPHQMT
Chain of Luciferin 4-monooxygenase (Photinus pyralis) (P08659 whole entry, looked up): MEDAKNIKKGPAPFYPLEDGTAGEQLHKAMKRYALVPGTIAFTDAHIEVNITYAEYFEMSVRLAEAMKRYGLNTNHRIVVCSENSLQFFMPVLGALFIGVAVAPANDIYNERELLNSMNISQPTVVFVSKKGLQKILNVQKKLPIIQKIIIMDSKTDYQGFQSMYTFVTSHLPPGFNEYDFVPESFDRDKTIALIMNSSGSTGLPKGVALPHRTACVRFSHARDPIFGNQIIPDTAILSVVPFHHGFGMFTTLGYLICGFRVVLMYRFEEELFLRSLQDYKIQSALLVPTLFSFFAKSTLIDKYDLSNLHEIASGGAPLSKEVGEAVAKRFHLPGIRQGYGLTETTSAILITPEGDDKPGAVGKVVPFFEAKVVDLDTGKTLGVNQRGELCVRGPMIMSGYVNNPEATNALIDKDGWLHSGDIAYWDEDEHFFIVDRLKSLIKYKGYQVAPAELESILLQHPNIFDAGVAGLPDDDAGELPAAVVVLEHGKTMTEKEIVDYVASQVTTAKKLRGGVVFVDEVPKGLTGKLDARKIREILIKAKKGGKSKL
Chain of Thyrotropin receptor (Homo sapiens) (P16473 whole entry, looked up): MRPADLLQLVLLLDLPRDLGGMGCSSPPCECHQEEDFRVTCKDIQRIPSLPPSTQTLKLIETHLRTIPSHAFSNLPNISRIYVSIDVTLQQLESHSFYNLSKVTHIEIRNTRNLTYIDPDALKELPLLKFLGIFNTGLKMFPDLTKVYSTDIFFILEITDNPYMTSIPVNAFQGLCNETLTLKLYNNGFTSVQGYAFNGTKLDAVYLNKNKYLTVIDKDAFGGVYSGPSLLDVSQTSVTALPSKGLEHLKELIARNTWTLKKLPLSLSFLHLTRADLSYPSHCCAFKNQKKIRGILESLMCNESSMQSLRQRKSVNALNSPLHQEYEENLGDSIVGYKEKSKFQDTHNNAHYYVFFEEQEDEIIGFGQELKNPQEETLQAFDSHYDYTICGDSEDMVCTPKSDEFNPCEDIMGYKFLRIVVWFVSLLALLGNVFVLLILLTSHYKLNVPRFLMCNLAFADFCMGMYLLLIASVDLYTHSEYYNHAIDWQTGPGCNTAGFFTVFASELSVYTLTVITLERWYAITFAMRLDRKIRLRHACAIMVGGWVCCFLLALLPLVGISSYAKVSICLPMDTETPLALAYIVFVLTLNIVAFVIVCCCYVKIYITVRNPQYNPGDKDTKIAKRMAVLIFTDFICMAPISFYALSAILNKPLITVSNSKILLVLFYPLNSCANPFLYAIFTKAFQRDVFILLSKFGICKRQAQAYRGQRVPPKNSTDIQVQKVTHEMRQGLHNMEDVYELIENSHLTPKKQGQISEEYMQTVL

| Structure (SMILES) | Potency [1] | Potency [2] | outcome [3] | Potency [4] | Potency [5] | outcome [6] | Potency [7] | Potency [8] | Potency [9] | Potency [10] | Potency [11] | Potency [12] | Potency [13] | Potency [14] | Potency [15] | Potency [16] | Potency [17] | outcome [18] | outcome [19] | outcome [20] |
| --- | --- | --- | --- | --- | --- | --- | --- | --- | --- | --- | --- | --- | --- | --- | --- | --- | --- | --- | --- | --- |
| CC(=O)Oc1ccccc1C(=O)O | inactive | inactive | inactive | inactive | inactive | inactive | inactive | inactive | inactive | inactive | inactive |  |  |  |  |  |  |  |  |  |
| C=CCOC(=O)CC(C)C | inactive | inactive | inactive | inactive | inactive |  | inactive | inactive | inactive | inactive | inactive | inactive | inactive | inactive | inactive |  |  |  |  |  |
| CCCCCCCCCCCCCCCCCC(=O)OCC(O)CO (stereo unspecified) | inactive | inactive | inactive | inactive | inactive |  | inactive | inactive | inactive | inactive | inactive | inactive | inactive |  |  |  |  |  |  |  |
| Cc1cnc(NC(=O)C2=C(O)c3ccccc3S(=O)(=O)N2C)s1 | inactive | inactive | inactive | inactive | inactive | inactive | inactive | 31.8 µM (active) and 22.4 µM (active) and 34.7 µM (active) | inactive | inactive | inactive |  |  |  |  |  |  |  |  |  |
| N[C@@H](Cc1c[nH]c2ccc(O)cc12)C(=O)O | inactive | inactive | inactive | inactive | inactive | inactive | inactive | 34.6 µM (active) and inactive | inactive | inactive | inactive | inactive | inactive |  |  |  |  |  |  |  |
| COc1ccccc1NC(=O)CC(C)=O | inactive | inactive | inactive | inactive | inactive |  | inactive | inactive | inactive | inactive | inactive | inactive | inactive |  |  |  |  |  |  |  |
| CCCCC/C(C=O)=C\c1ccccc1 | inactive | inactive | inactive | inactive | inactive |  | inactive | inactive | inactive | inactive | inactive | inactive | inactive |  |  |  |  |  |  |  |
| COc1cc(C=O)ccc1O | inactive | inactive | inactive | inactive | inactive |  | inactive | inactive | inactive | inactive | inactive | inactive | inactive |  |  |  |  |  |  |  |
| CC(=O)CCC(C)C | inactive | inactive | inactive | inactive | inactive |  | inactive | inactive | inactive | inactive | inactive | inactive | inactive |  |  |  |  |  |  |  |
| Cn1cnc2c1c(=O)[nH]c(=O)n2C | inactive | inactive | inactive | inactive | inactive | inactive | inactive | inactive | inactive | inactive | inactive | inactive |  |  |  | inactive |  |  |  |  |
| C=CC(=O)NC(C)(C)CS(=O)(=O)O | inactive | inactive | inactive | inactive | inactive |  | inactive | inactive | inactive | inactive | inactive | inactive | inactive |  |  |  |  |  |  |  |
| N[C@@H](Cc1c[nH]c2ccccc12)C(=O)O | inactive | inactive | inactive | inactive | inactive | inactive | inactive | inactive | inactive | inactive | inactive |  |  |  |  |  |  |  |  |  |
| CCN(CC)CCOC(=O)c1ccc(N)cc1 | inactive | inactive | inactive | inactive | inactive | inactive | inactive | inactive | inactive | inactive | inactive | inactive | inactive | inactive | inactive |  | inactive | inactive | inactive | inactive |
| C/C=C/c1ccc(O)c(OC)c1 | inactive | inactive | inactive | inactive | inactive |  | inactive | inactive | inactive | inactive | inactive | inactive | inactive |  |  |  |  |  |  |  |
| CCOCCO | inactive | inactive | inactive | inactive | inactive |  | inactive | inactive | inactive | inactive | inactive | inactive | inactive |  |  |  |  |  |  |  |
| NC(=O)NO | inactive | inactive | inactive | inactive | inactive | inactive | inactive | inactive | inactive | inactive | inactive | inactive |  |  |  |  |  |  |  |  |
| c1ccc2[nH]c(-c3cscn3)nc2c1 | 1.1 µM (active) and inactive | inactive | inactive | inactive | 8.69 µM (active) and 2.43 µM (active) and 5.31 µM (active) |  | inactive | 28.4 µM (active) and 35.6 µM (active) and 17.4 µM (active) | inactive | inactive | inactive | inactive | 13.8 µM (active) and 6.11 µM (active) and 7.5 µM (active) |  |  |  |  |  |  |  |
| C[C@]12CC[C@@H]3c4ccc(O)cc4C[C@@H](CCCCCCCCCS(=O)CCCC(F)(F)C(F)(F)F)[C@H]3[C@@H]1CC[C@@H]2O (stereo partly specified) | inactive | inactive | inactive | inactive | inactive | inactive |  | inactive | inactive | inactive | inactive | inactive | inactive | 19.3 µM (active) and 6.39 µM (active) | inactive |  | 7.22 µM (active) | inactive |  | inactive |
| COCC(C)N (stereo unspecified) | inactive | inactive | inactive | inactive | inactive |  | inactive | inactive | inactive | inactive | inactive | inactive | inactive |  |  |  |  |  |  |  |
